Luciferase inh: blocks purified firefly luciferase enzyme activity; P08659; purified P. pyralis luciferase, luminescence, biochemical; Potency, µM (series often up to 115 µM), actives largely listed as inhibitors; hit rate 2.5% among 76,000; further: nearly all actives have a fitted effect of over 65% in size
Target sequence (P08659 whole entry, looked up): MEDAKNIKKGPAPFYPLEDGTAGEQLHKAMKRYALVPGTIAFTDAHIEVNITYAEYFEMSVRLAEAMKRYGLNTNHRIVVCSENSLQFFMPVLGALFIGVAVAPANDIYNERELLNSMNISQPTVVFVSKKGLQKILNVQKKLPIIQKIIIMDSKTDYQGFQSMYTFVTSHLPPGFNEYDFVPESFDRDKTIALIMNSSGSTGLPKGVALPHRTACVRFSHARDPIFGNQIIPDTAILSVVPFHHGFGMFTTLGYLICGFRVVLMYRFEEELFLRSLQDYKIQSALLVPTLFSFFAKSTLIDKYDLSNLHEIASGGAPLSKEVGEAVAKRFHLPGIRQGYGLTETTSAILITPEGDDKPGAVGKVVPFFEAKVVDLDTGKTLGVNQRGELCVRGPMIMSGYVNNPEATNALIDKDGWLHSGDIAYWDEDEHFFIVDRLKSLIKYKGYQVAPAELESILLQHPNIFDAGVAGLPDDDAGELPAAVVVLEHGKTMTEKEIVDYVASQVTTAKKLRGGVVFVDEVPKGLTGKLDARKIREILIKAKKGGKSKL
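Biochemical qHTS: compound (6-point titration) added to 10uM D-luciferin plus 10uM ATP in Tris acetate pH 7.5 buffer with Mg, Tween-20 and BSA, then purified enzyme at 10nM; light output imaged.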
HEK cytotox: cytotoxic compounds in HEK 293 cells | hit rate 6.6% among 94,000 | HEK 293 viability, ATP luminescence (CellTiter-Glo), 48-72 h | Potency, µM (titrated, usually from 115 µM), actives largely listed as inhibitors | AID 1345083; further: nearly all actives have a fitted effect of over 60% in size
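qHTS cytotoxicity; HEK 293, 250 cells/well; compound pinned; 48 or 72 hr, 37 degree Celsius, 5% CO2, 95% humidity; CellTiter-Glo, 10 min RT; luminescence (ATP).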
HEK293 viab: cell viability loss counter-screen; HEK-293-SNCA-luc viability, GF-AFC fluorescence, 24 h; Potency, µM (highest dose often 57.1 µM), usual class: cytotoxic; hit rate 0.12% among 150,000; AID 1671193; further: nearly all actives have a fitted effect of over 30% in size
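Cytotoxicity counterscreen: after 24 h compound treatment of genome-edited SNCA-luciferase HEK-293 cells, live-cell protease substrate GF-AFC read by fluorescence after 30 min; activity scaled between DMSO (0%) and medium-only (-100%), curves Hill-fitted.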
SNCA expr inhib: reduces expression of the alpha-synuclein gene; HEK-293 SNCA-luciferase knock-in, luminescence, 24 h; Potency, µM (doses to about 57.2 µM), hits mostly inhibitors; hit rate 0.17% among 140,000; AID 1671194; further: nearly all actives have a fitted effect of over 45% in size
3T3 cytotox: cytotoxic compounds in NIH 3T3 cells; NIH 3T3 viability, CellTiter-Glo ATP luminescence, 48-72 h; Potency, µM (series often up to 96.7 µM), usual class: inhibitors; hit rate 4.3% among 94,000; further: nearly all actives have a fitted effect of over 55% in size
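Mouse fibroblast NIH 3T3 cells, 400 per well, received compound via pintool and were incubated for 48 or 72 hr prior to CellTiter-Glo ATP luminescence measurement.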
NPR1 antag: blocks ANP-stimulated signaling of human Npr1 receptor. HEK293 hNpr1 GloSensor cGMP, ANP-stimulated luminescence. P16066. Potency, µM (top dose mostly 46.3 µM), hits mostly inhibitors. hit rate 1.6% among 76,000; calls by dose curve; further: nearly all actives have a fitted effect of over 60% in size
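Compound pre-incubated 30 min at room temperature on GloSensor-loaded HEK293 cells stably carrying hNpr1 and the pGS-40F cGMP biosensor. Stimulation uses hNppA at 0.1 nM final; luminescence is taken at baseline and 20 min post-agonist.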
Each line names hits and unclear results; the compound was inactive in the other large screens; ! = not confirmed by another sample. Only some compounds are listed: those with a hit (about 7.4% of all), similar ones and a draw of the others. Unless noted, the call rests on the fitted dose curve; in most records, active means well fitted curve in the direction sought with a large enough effect; inconclusive means small, poorly fitted or top-dose-only effect, or another doubt; inactive means no such curve, though single readings can be large; an effect the other way counts as inactive or inconclusive.

COc1ccccc1C(=O)N1CC(Oc2cccc(-c3nc(-c4ccccc4)no3)c2)C1	Luciferase inh 7.9µM, HEK cytotox 45µM, 3T3 cytotox 32µM
COc1ccccc1-c1cc2c(ccn2C)c(C(=O)NCC2CCN(C)C(=O)C2)n1 (stereo unspecified)	3T3 cytotox 79µM
CCNc1nccc(N2CCC(CC(=O)NCc3ccccc3F)CC2)n1	HEK cytotox 40µM, SNCA expr inhib inconclusive, 3T3 cytotox inconclusive
C=CCCC(=O)N1[C@@H](c2ccco2)[C@@H](C(=O)OCC)C[C@]12CCCCN(CCOC)C2=O	HEK cytotox inconclusive (no result: Luciferase inh, HEK293 viab, SNCA expr inhib, NPR1 antag)
COc1cccc(CC(=O)N2CCCC(c3nc(-c4ccccc4)no3)CCNC(=O)CC2)c1 (stereo unspecified)	Luciferase inh inconclusive
COc1ccccc1-c1cc(C(=O)NCCc2ccc(F)cc2)nn2cccc12	HEK cytotox 35µM, SNCA expr inhib inconclusive, 3T3 cytotox inconclusive (no result: Luciferase inh, NPR1 antag)
Cc1nnn2c(C(=O)NCc3ccc(Cl)cc3)cccc12	HEK cytotox 79µM, 3T3 cytotox 35µM
COc1ccccc1-c1cc(C(=O)NCc2cccc(Cl)c2)nn2cccc12	HEK cytotox 45µM, SNCA expr inhib inconclusive, 3T3 cytotox inconclusive (no result: Luciferase inh, NPR1 antag)
CCNc1nccc(N2CCC(CC(=O)N3CCN(c4ccccc4F)CC3)CC2)n1	HEK cytotox inconclusive, HEK293 viab inconclusive, SNCA expr inhib inconclusive, 3T3 cytotox 18µM
Cc1ccc(CN2C(=O)COC[C@H]2C(=O)Nc2ccccc2F)cc1	none (no result: Luciferase inh, NPR1 antag)
COc1ccc(Nc2ccnc(N3CCCC(C(=O)N4CCN(C(C)=O)CC4)C3)n2)cc1 (stereo unspecified)	3T3 cytotox inconclusive (no result: Luciferase inh, NPR1 antag)
O=C(NCc1ccccc1)c1csc(Nc2ccncn2)n1	HEK293 viab inconclusive, SNCA expr inhib 9.61µM (no result: Luciferase inh, HEK cytotox, 3T3 cytotox, NPR1 antag)
O=C(C1COc2ccccc2C1)N1CCC(n2c(=O)[nH]c3ccccc32)CC1 (stereo unspecified)	HEK cytotox 22.4µM, HEK293 viab inconclusive, 3T3 cytotox inconclusive, NPR1 antag inconclusive
COc1cccc(C(=O)N2CCCC2C(=O)N2CCC(N3Cc4cccn4C3=O)CC2)c1 (stereo unspecified)	3T3 cytotox inconclusive (no result: Luciferase inh, NPR1 antag)
O=C(NCc1ccccc1F)c1cn2cc(-c3cccc(C(F)(F)F)c3)sc2n1	HEK cytotox inconclusive, 3T3 cytotox inconclusive (no result: Luciferase inh, NPR1 antag)
c1cnn(-c2ccc(-c3nc(C4CCOC4)no3)cc2)c1 (stereo unspecified)	Luciferase inh 16µM, HEK cytotox inconclusive, HEK293 viab inconclusive, NPR1 antag inconclusive
O=C(Nc1ccccc1Cl)N1CCCC2(C1)Nc1cccnc1NC2=NC1CCCC1 (stereo unspecified)	HEK cytotox inconclusive, HEK293 viab inconclusive, 3T3 cytotox 45µM
Clc1ccc(-c2nnc([C@H]3CCN(Cc4ccco4)C3)o2)cc1	Luciferase inh 45µM
Cc1ccc(Nc2ccnc(N3CCC(N[S+](=O)([O-])c4ccc(C)cc4)CC3)n2)cc1	HEK cytotox inconclusive, HEK293 viab inconclusive, 3T3 cytotox 32µM (no result: Luciferase inh, NPR1 antag)
COc1ncccc1-c1nc2cc(C(=O)Nc3ccc(F)cc3)ccc2o1	HEK cytotox inconclusive (no result: Luciferase inh, NPR1 antag)
Clc1cc(NCC2CCCCC2)n2nccc2n1	HEK cytotox inconclusive, 3T3 cytotox inconclusive
O=C1N2CCCC2CN1C1CCN(Cc2ccc(F)cc2)CC1 (stereo unspecified)	none
CN(Cc1ccc(F)cc1)c1ccc2ncc(Nc3cccc(O)c3)n2n1	HEK cytotox 63µM, SNCA expr inhib inconclusive, 3T3 cytotox inconclusive, NPR1 antag inconclusive
CC[C@H]1CN(C(C)=O)CC[C@H]1CC(=O)Nc1nccs1	HEK cytotox 112µM, 3T3 cytotox 100µM
COc1ccc(-c2c(C(=O)N3CCN(C)CC3)nc3sccn23)cc1	none (no result: Luciferase inh, NPR1 antag)
CC(=O)N1CCC2(CC1)CCN(c1ncccc1C#N)CC2CO (stereo unspecified)	none
O=C(NC[C@H]1Cn2c(-c3ccc(Cl)cc3)cnc2CO1)c1cccnc1	Luciferase inh inconclusive, HEK cytotox 22µM, 3T3 cytotox inconclusive
CC1Oc2ccc(NC(=O)c3ccccc3Cl)cc2CN(Cc2ccccc2F)C1=O (stereo unspecified)	HEK cytotox inconclusive, 3T3 cytotox inconclusive
Fc1ccc(CNC[C@H]2Cn3c(-c4ccc(Cl)cc4)cnc3CO2)cc1	HEK cytotox 79.4µM, SNCA expr inhib inconclusive, 3T3 cytotox inconclusive, NPR1 antag inconclusive
COc1ccc(CN2CCNc3cc(Nc4ccccc4)ncc3C2)cc1O	HEK cytotox 100µM, SNCA expr inhib inconclusive, 3T3 cytotox 79.4µM
COc1ccc(CCNC(=O)c2nc3sccn3c2-c2ccncc2)cc1	HEK cytotox inconclusive, 3T3 cytotox inconclusive (no result: Luciferase inh, NPR1 antag)
Cc1c(CN2C[C@@H](CN(C)CCO)[C@@H](CO)C2)[nH]c2c(Cl)cccc12	HEK cytotox 44.7µM, 3T3 cytotox 79.4µM
COc1ccccc1-c1nc2nccc(-c3cc4ccccc4o3)n2n1	HEK cytotox 89.1µM, 3T3 cytotox inconclusive
O=C(CCc1nc(-c2ccccc2)no1)NC1CCCN(CCCc2ccccc2)C1 (stereo unspecified)	HEK cytotox 44.7µM, SNCA expr inhib inconclusive, 3T3 cytotox inconclusive
COCCNC(=O)C1CCN(c2nccc(Nc3ccccc3OC)n2)CC1	HEK cytotox inconclusive, 3T3 cytotox inconclusive (no result: Luciferase inh, NPR1 antag)
CCCNC(=O)[C@@H]1Cc2cn(Cc3cccnc3)c3cccc(c23)[C@H](CC(C)C)N1	HEK cytotox inconclusive, HEK293 viab inconclusive, SNCA expr inhib inconclusive, 3T3 cytotox 89.1µM
CC(c1ccc(-c2ccc(N(C)C)nn2)cc1)N(C)C (stereo unspecified)	Luciferase inh 16µM, SNCA expr inhib inconclusive, NPR1 antag inconclusive
COc1ccccc1-c1ccc(CN2CCN(c3cc(Cl)ncn3)C(=O)C2)cc1	HEK cytotox 44.7µM, 3T3 cytotox inconclusive
COCC(=O)N1CCCC(C(=O)N2CCC(c3nc4ncccc4[nH]3)CC2)C1 (stereo unspecified)	none (no result: Luciferase inh, NPR1 antag)
Cc1noc(C)c1-c1cc2cc(CN3CCN(C)CC3)oc2c(NC2CCN(C)CC2)n1	HEK cytotox inconclusive, 3T3 cytotox 89.1µM
O=C(Cn1cnnn1)NCc1ccc(-c2cnc3c(Oc4ccccc4)nccn23)cc1	HEK cytotox inconclusive
Cc1nc(-c2ccc(F)cc2)n(CC(=O)NCc2ccc3c(c2)OCO3)c(=O)c1CCO	3T3 cytotox inconclusive
CN(C)c1cccc(NC(=O)Cc2c[nH]c3ncc(-c4ccccc4)cc23)c1	HEK cytotox inconclusive, SNCA expr inhib inconclusive, 3T3 cytotox inconclusive, NPR1 antag inconclusive
O=C(NCc1ccc(C(F)(F)F)cc1)C1CCN(C(=O)c2ccc(-c3cccs3)cc2)CC1	HEK cytotox 31.6µM, 3T3 cytotox 7.08µM (no result: Luciferase inh, HEK293 viab, SNCA expr inhib, NPR1 antag)
COC(=O)c1ccc2nc(CO[C@H]3CN(Cc4cn(C)c5ccccc45)C[C@H]3F)[nH]c2c1	HEK cytotox inconclusive, 3T3 cytotox inconclusive
